This excerpt belongs to a sample that is enriched for hits.
G9a inh – qHTS Assay for Inhibitors of Histone Lysine Methyltransferase G9a; Histone-lysine N-methyltransferase EHMT2 (Homo sapiens), Q96KQ7; G9a H3K9 monomethylation, AlphaScreen, 2 h; Potency, µM (top dose mostly 102 µM), for inactives: at the top dose activity, negative = inhibition, usual class: inhibitors; 8.8% of 350,000 active; AID 504332, 2011; note: % is set by controls: 0 for no effect and ±100 for the full control effect; nearly all actives have a fitted effect of over 75% in size
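Compounds were preincubated with 20 nM G9a for 15 min, after which biotinylated H3K9 peptide (500 nM) and SAM (20 uM) started a 2 h room-temperature reaction. Monomethylated product was quantified by antibody-based AlphaScreen chemiluminescence.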
ALOX12 inh – Primary qHTS assay for inhibitors of human arachidonate 12S-lipoxygenase (ALOX12): Round 2; Polyunsaturated fatty acid lipoxygenase ALOX12 (Homo sapiens), P18054; purified 12hLO, xylenol orange hydroperoxide absorbance; Potency, µM (doses to about 108 µM), without a hit: at the top dose activity change, negative = inhibition, actives largely listed as inhibitors; 1.1% of 580,000 active; AID 1671190, 2021; note: % is set by controls: 0 for no effect and ±100 for the full control effect
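Hydroperoxide product was detected by ferrous iron/xylenol orange as the 573 to 405 nm absorbance ratio. Arachidonic acid at 40 uM (final) was turned over for 30 min at room temperature by 150 nM human 12hLO, pH 7.0 Hepes buffer, after 15 min compound preincubation.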
VDR inhibitor – Inhibitors of the vitamin D receptor (VDR): qHTS | AID 504847, 2011 | Vitamin D3 receptor (Homo sapiens), P11473 | Potency, µM, for the others: max response, negative = inhibition, usual class: inhibitors | VDR-SRC2-3 peptide fluorescence polarization, 2 h | 0.93% of 400,000 active; note: % is set by controls: 0 for no effect and ±100 for the full control effect
Target sequence (P11473 whole entry, looked up): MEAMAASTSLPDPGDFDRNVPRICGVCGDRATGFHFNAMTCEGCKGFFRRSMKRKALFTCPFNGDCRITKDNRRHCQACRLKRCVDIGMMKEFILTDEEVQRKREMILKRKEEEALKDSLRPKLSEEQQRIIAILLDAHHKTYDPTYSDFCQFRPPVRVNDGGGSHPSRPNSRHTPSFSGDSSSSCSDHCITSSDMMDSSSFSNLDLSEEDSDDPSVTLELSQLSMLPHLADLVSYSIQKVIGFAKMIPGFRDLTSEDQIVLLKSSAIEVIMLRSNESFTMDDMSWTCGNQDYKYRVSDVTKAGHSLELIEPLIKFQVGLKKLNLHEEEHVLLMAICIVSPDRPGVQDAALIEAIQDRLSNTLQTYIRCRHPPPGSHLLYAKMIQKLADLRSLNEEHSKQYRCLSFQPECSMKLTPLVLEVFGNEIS
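Compounds are added to VDR with labelled SRC2-3 coactivator peptide and held 2 h at room temperature. Inhibition of the VDR–peptide interaction is then read as a change in fluorescence polarization.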
Sfp inh – qHTS Assay for Inhibitors of Bacillus subtilis Sfp phosphopantetheinyl transferase (PPTase); 4'-phosphopantetheinyl transferase ffp (Bacillus subtilis), Q9F4F7; Biochemical Sfp PPTase activity, qHTS; Potency, µM, for inactives: largest response in the series, negative = inhibition, hits mostly inhibitors; 3.5% of 310,000 active; AID 1490, 2009;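 note: the enzyme is Sfp with the accession as filed and its product quenches rhodamine fluorescence; 0% = enzyme reaction without inhibitor and -100% = no enzyme wells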
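Reaction rates are the 30-min fluorescence difference (ex 525, em 598 nm) in wells containing 15 nM Sfp, 5 uM rhodamine-CoA and 12.5 uM BHQ-2-YbbR at pH 7.6 with 10 mM MgCl2.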
GRP78 ERSR act – qHTS for Inducers of the Endoplasmic Reticulum Stress Response (ERSR) in Human Glioma: qHTS; U87-MG GRP78 promoter luciferase reporter, 16 h; Potency, µM, inactives show at the top dose activation, actives largely listed as activators; 0.02% of 420,000 active; AID 602332, 2012; note: series mostly up to about 76 µM; % of control where 0% means no effect; nearly all actives have a fitted effect of over 35% in size
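Stably transfected U87-MG glioma cells carrying a GRP78-based luciferase sensor; 16 h compound incubation. Luminescence end-point read 10 min after Bright-Glo addition at room temperature.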
Starred values were filed as active, the others as inactive; ? = inconclusive; / = no result shown; [ ] = remark or other dose. Calls come from the whole dose curve; as a rule, active = well fitted curve in the direction sought with a large enough effect; inconclusive = small, poorly fitted or top-dose-only effect, or another doubt; inactive = no such curve, though single readings can be large; an effect the other way counts as inactive or inconclusive. Potency is the fitted concentration of half-maximal effect.

SMILES	G9a inh	ALOX12 inh	VDR inhibitor	Sfp inh	GRP78 ERSR act
Cc1cccc(C2CC3(CC(C)(C)NC(=S)N3)Oc3cc(O)ccc32)c1 (configuration not stated)	?	39.8µM*	19.5%	-0.3%	-2.3%
Cc1cccc(C2CCCCC2)c1O	/	-6.1%	/	/	/
Cc1ccsc1/C=N/N1CCN(Cc2ccccc2)CC1	31.6µM*	?	4.5%	-8.2%	3.6%
CCCSc1c(C(C)C)cnc2c1c(=O)n(C)c(=O)n2C	/	-25.2%	/	/	/
CCCC(=O)Nc1sc2c(c1C(=O)OCC)CC(C)(C)OC2	-8.8%[12.7 µM]	-4.6%	11.8%	9.6%	-3.4%
C=Cc1ccc(CN2C(=O)N(c3ccc(C(C)=O)cc3)S(=O)(=O)c3ccccc32)cc1	/	-61.6%	/	/	/
COc1cc(/C=C(\C#N)C(=O)NCCc2ccccc2)cc(OC)c1O	31.6µM*	-16.2%	-0.4%	-2.3%	-2.2%
N#C/C(=C/c1ccc(-c2ccc(C(=O)O)c(Cl)c2)o1)C(=O)NCC1CCCO1 (configuration not stated)	?	?	6.4%	1.3%	1.3%
COC(=O)CCC1CCCC/C1=N/O (configuration not stated)	/	-6.8%	/	/	/
O=C1NC(=Nc2ccc(Cl)cc2)/C(=C/c2ccco2)S1	3.16µM*	25.1µM*	11.6%	50.1µM*	-0.6%
CCOc1ccc(S(=O)(=O)NCC(c2ccc(N(C)C)cc2)N2CCc3ccccc32)cc1 (configuration not stated)	?	-23.2%	-1.3%	/	-1.0%
Cc1ccc(N/C=C/C(=O)C(C)(C)C)c(O)c1	-14.1%	/	2.7%	89.1µM*	?
CCOC(=O)c1ccc(NC(=O)CC2SC(c3cc4ccccc4oc3=O)=NC2=O)cc1 (configuration not stated)	/	-16.9%	/	/	/
COc1cccc(NC(=O)c2nc(S(C)(=O)=O)ncc2Cl)c1	35.5µM*	-20.7%	20µM*	?	-19.3%
COc1ccc(Br)c(C(=O)Oc2cc(Cl)ccc2Cl)c1	/	-59.5%	/	/	/
CCn1c(C)nc2cc(C(=O)NNC(=O)c3ccc(C)cc3)ccc21	29.7%[2.33 µM]	-4.8%	-7.0%	/	-1.5%
CCN(CC)c1ccc(C(=S)N2CCN(c3ccccc3)CC2)cc1	11.2µM*	0.0%	-7.4%	?	-2.2%
CCN1CCN(c2ccc(NC(=O)c3ccc4c(c3)OCCO4)cc2C)CC1	7.94µM*	?	6.7%	/	-9.2%
CCCOc1ccccc1/C=C(\C#N)C(=O)Nc1cccc(C)n1	20µM*	-0.1%	?	-6.9%	6.7%
CCCC(=O)NC(NC(=S)Nc1ccc(S(N)(=O)=O)cc1)C(Cl)(Cl)Cl (configuration not stated)	44.7µM*	-14.4%	-14.8%	-2.7%	-3.6%
O=C(Nc1ccc(C(=O)Nc2ccc(C(=O)Nc3ccc(S(=O)(=O)O)c4cc(S(=O)(=O)O)cc(S(=O)(=O)O)c34)cc2)cc1)Nc1ccc(C(=O)Nc2ccc(C(=O)Nc3ccc(S(=O)(=O)O)c4cc(S(=O)(=O)O)cc(S(=O)(=O)O)c34)cc2)cc1	1.26µM*	-0.7%	5.62µM*	?	-4.2%
COc1cccc(CNC(=O)c2ncoc2-c2cccs2)c1	/	-3.0%	/	/	/
Cc1nc2n(n1)C(C(=O)Nc1ccc(C(C)C)cc1)CC(=O)N2 (configuration not stated)	/	-18.1%	/	/	/
CNC(=O)CCn1ncc2cc(OCc3ccccc3-c3ccc(OC)cc3)ccc21	/	-3.0%[176 µM]	/	/	/
O=[S+]([O-])(Nc1cccnc1)c1ccc2c(c1)OCCN(Cc1cncc(F)c1)C2	/	-2.7%[176 µM]	/	/	/
Cc1cccc(N2CCN(S(=O)(=O)c3ccc4c(c3)CC(=O)N4C)CC2)c1C	-22.2%[59 µM]	19.0%	-9.0%	-4.4%	-4.9%
CC(C)CN(C(=O)C1CC1)c1c(N)n(Cc2ccccc2)c(=O)[nH]c1=O	-25.4%	17.4%	-0.6%	/	-4.2%
Cc1cccc(NC(NC(=O)c2cccc(C)c2)C(Cl)(Cl)Cl)c1 (configuration not stated)	/	4.4%	/	/	/
C/C(=N\Nc1cc(C(F)(F)F)ccc1Cl)c1ccncc1	39.8µM*	?	-15.7%	-1.3%	-6.5%
